# Measurements taken from PubChem BioAssay (NCI).
# The panel holds about 83,000 compounds, 20% with a hit somewhere; the sample as a whole holds those more often.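 Assay: single dose, 48 h. Readout: percent growth (0 = no net growth; negative = cell death). Active: <10.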 Unmarked numbers belong to inactive results. Active and inactive are the calls of the source.
# Tested on: HL-60(TB) leukemia
# Assay: NCI-60 one-dose screen, 48 h (100 = growth as untreated, 0 = no growth, -100 = all killed)
# Settings: 10 µM unless noted
row,Compound,growth
1,CCCCCCCCCCCCCCCCCCSC1=CC(=O)C(OC)=C(OC)C1=O,66.9%
2,CCCCCCCCCCCCCCCCCBr,103%
3,COc1cnc2c(c1)C(=O)c1c-2n(CCCNC2=NCCS2)c(=O)c2cc([N+](=O)[O-])ccc12,-58.7% (active)
4,C=C1C(=O)O[C@H]2[C@H]1CC/C(COC(=O)n1ccnc1)=C\CC[C@@]1(C)O[C@@H]21,64.3%
5,COc1cc(NC(=O)NCc2ccco2)ccc1-c1ccc(NC(=O)NCc2ccco2)cc1OC,57.4%
6,O=C(NNc1nc(Cl)nc(N2CCN(C(c3ccccc3)c3ccccc3)CC2)n1)c1ccccc1,-22.5% (active)
7,CCNC(=S)n1nc(SC)c(C(=O)OCC)c1N,100%
8,COc1cnccc1-c1nc2ccc3[nH]ncc3c2c2c1CCCC2,35.1%
9,N#C/C(=C/N1C(=O)/C(=C/c2ccc([N+](=O)[O-])cc2)SC1=S)c1nc2ccccc2s1,93.3%
10,COc1ccc(OC)c(Cn2cc3c(c2-c2ccccc2)CCc2cnoc2-3)c1,32.2%
11,COc1ccc(Cn2cc3c(c2)-c2oncc2CC3)cc1OC,2.83% (active)
12,CCCCCCCCCCCCCCCCCC1=NCCN1C(=O)OCCO,35.5%
13,COc1cccc(-c2nc3sccn3c2-c2ccnc(NCCCNS(=O)(=O)c3ccccc3)c2)c1,-12.4% (active)
14,C/C(=C\CCc1ccoc1)CC/C=C(\C)CCCN1CCOCC1,35.5%
15,COc1ccc(C(=O)Cn2c(C(=O)c3ccc(OC)cc3)nc3ccccc32)cc1,-50.7% (active)
